Records with an inconclusive call do not appear. Calls of active or inactive are those of the source. The calls were made as follows, unless noted: active = hit-call score of the fitted dose curve at least 0.9, where 1 is the maximum; inconclusive = response in the unintended direction; inactive = score below 0.9.
Columns and labels:
[1] = target: Estrogen receptor (Homo sapiens) (UniProt P03372); test: NVS_NR_hER: NovaScreen (NVS) Nuclear Receptor Binding Assay for human Estrogen Receptor (ER) (AID 2283348)
Method in brief: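 Cell-free radioligand binding with protein extracted from MCF7 cells; scintillation counting 18 hours after dosing. Loss of signal versus DMSO baseline read as displacement; primary single-concentration screen at 25 uM in duplicate, actives retested in concentration series.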

[2] = TOX21_p53_BLA_p2_viability: Viability Assessment in the Tox21 HCT-116 p53 Agonism Beta-lactamase Assay, Phase 2 (AID 2283591);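 also: compound exposure lasted 16 h at 37 °C; actives lower the ATP signal meaning cytotoxicity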
Method in brief: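 HCT-116 p53-bla cells (4000/well) rested 5 h at 37C, then received compounds in DMSO (217-fold dilution) for 16 h at 37C, 5% CO2. After the CCF4 read, CellTiter-Glo was added; ATP luminescence was read after 30 min at room temperature.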

[3] = target: Cellular tumor antigen p53 (Homo sapiens) (UniProt P04637); test: TOX21_p53_BLA_p2_ratio: Tox21 HCT-116 p53 Agonism Beta-lactamase Assay, Ratio, Phase 2 (AID 2283592)
Method in brief: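 In this cell-based reporter format, HCT116 cells were dosed with chemicals delivered from DMSO by 217-fold dilution and incubated 16 h at 37C. Emission at 460 and 530 nm after 2 h CCF4-AM loading provided the ratio, fitted upward versus DMSO.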

[4] = target: Cellular tumor antigen p53 (Homo sapiens) (UniProt P04637); test: TOX21_p53_BLA_p3_ratio: Tox21 HCT-116 p53 Agonism Beta-lactamase Assay, Ratio, Phase 3 (AID 2283596)
Method in brief: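 HCT116 p53-bla cells (4000/well) given compound in DMSO (217-fold dilution) after 5 h, incubated 16 h at 37C. CCF4-AM substrate 2 h at room temperature; 460/530 nm emission ratio, gain fitted against DMSO.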

[5] = TOX21_p53_BLA_p4_viability: Viability Assessment in the Tox21 HCT-116 p53 Agonism Beta-lactamase Assay, Phase 4 (AID 2283597);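 also: hits lower the luminescence signal meaning cytotoxicity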
Method in brief: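 We seeded HCT116 p53 reporter cells at 4000/well and waited 5 h. We then added compounds in DMSO at a 217-fold dilution and incubated for 16 h. Viability was read as CellTiter-Glo luminescence after 30 min at RT.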

[6] = TOX21_p53_BLA_p5_viability: Viability Assessment in the Tox21 HCT-116 p53 Agonism Beta-lactamase Assay, Phase 5 (AID 2283600)
Method in brief: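 Compounds, pinned from DMSO at 217-fold dilution, were left on the cells for 16 h. The viability endpoint was ATP content measured by CellTiter-Glo luminescence, where falling signal reflects cytotoxicity.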

[7] = target: Cellular tumor antigen p53 (Homo sapiens) (UniProt P04637); test: TOX21_p53_BLA_p4_ratio: Tox21 HCT-116 p53 Agonism Beta-lactamase Assay, Ratio, Phase 4 (AID 2283601)
Method in brief: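 HCT116 cells carrying an inducible beta-lactamase reporter were plated at 4000 cells/well, rested 5 h, then exposed to compounds in DMSO (217-fold dilution) for 16 h at 37C. CCF4-AM substrate was loaded 2 h at room temperature; 460/530 nm emission ratio scored gain-of-signal versus DMSO.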

[8] = target: bovine Estrogen Receptor (ER), ESR1 (gene 407238) (UniProt P49884); test: NVS_NR_bER: NovaScreen (NVS) Nuclear Receptor Binding Assay for bovine Estrogen Receptor (ER) (AID 2283345);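 also: actives lower the bound radioligand count which means they displace the ER ligand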
Method in brief: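 Bovine uterine membranes; tritiated or iodinated radioligand; competitive displacement; 18 h; scintillation read; DMSO negative control; 25 uM duplicates, then concentration series for actives.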

[9] = target: mouse Estrogen Receptor alpha (Era), Esr1 (gene 13982) (UniProt P19785); test: NVS_NR_mERa: NovaScreen (NVS) Nuclear Receptor Binding Assay for mouse Estrogen Receptor alpha (Era) (AID 2283378);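 also: hit means loss of bound radioligand signal relative to DMSO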
Method in brief: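 Filter scintillation counts of bound radioligand, measured 18 h post-dose, gave the readout; decreased signal relative to DMSO controls indicated displacement from mouse Era. Primary screen ran in duplicate at 25 uM; active chemicals were retested across concentrations.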

[10] = TOX21_p53_BLA_p3_viability: Viability Assessment in the Tox21 HCT-116 p53 Agonism Beta-lactamase Assay, Phase 3 (AID 2283593);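 also: cells exposed to compound for 16 h before reading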
Method in brief: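 HCT-116 cells (4000/well) rested 5 h at 37C, then got DMSO compounds by pin tool (217-fold dilution) for 16 h at 37C, 5% CO2. After the bla read, CellTiter-Glo was added and luminescence read at 30 min, room temperature.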

[11] = CCTE_Harrill_HTTr_Viability_MCF7: CCTE's 6-hour Cell Viability Assessment for the High-Throughput Transcriptomics (HTTr) Platform, in MCF-7 cells cultured in DMEM + 10% fetal bovine serum, Harrill Lab (AID 2284010; active = hit-call score of the fitted dose curve at least 0.9, where 1 is the maximum; inactive = score below 0.9)
Method in brief: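 MCF-7 cells in DMEM + 10% FBS, 384-well, exposed 6 h to an eight-point dilution series. Membrane integrity scored by high-content imaging of propidium iodide exclusion; bidirectional fit versus DMSO.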

[12] = CCTE_Harrill_HTTr_Apoptosis_MCF7: CCTE's 6-hour Apoptosis Assessment for the High-Throughput Transcriptomics (HTTr) Platform, in MCF-7 cells cultured in DMEM + 10% fetal bovine serum, Harrill Lab (AID 2284011; active = hit-call score of the fitted dose curve at least 0.9, where 1 is the maximum; inactive = score below 0.9)
Method in brief: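 Read-out: CellEvent Caspase 3/7 Green signal by high content imaging, gain-of-signal indicating apoptosis. MCF-7 cells, DMEM + 10% FBS, eight-point dilution series, 6 h exposure. Curves fitted bidirectionally relative to DMSO negative control.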

[13] = CCTE_Harrill_HTTr_CellCount_MCF7: CCTE's Cell Proliferation Assessment for the High-Throughput Transcriptomics (HTTr) Platform, Harrill Lab (AID 2284012);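 also: cells exposed to compound for six hours; intended direction is loss of nuclei count meaning fewer cells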
Method in brief: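 MCF7 cells exposed 6 hours to an eight-point dilution series; Hoechst-stained nuclei counted by high-content imaging. Bidirectional curve fitting against DMSO baseline.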

[14] = target: Norway rat Vesicular Monoamine Transporter (VMAT2), neurotransmitter transporter, Slc18a2 (gene 25549) (UniProt Q01827); test: NVS_TR_rVMAT2: NovaScreen (NVS) Transporter Assay for Norway rat Vesicular Monoamine Transporter (VMAT2), neurotransmitter transporter (AID 2283376);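 also: actives lower the bound radioligand signal below the DMSO level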
Method in brief: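 Rat forebrain tissue preparation used in a cell-free radioligand binding format; displacement read by filter-based scintillation counting 1 hour after dosing. Primary screen in duplicate at 25 uM, actives then run in concentration series; loss of signal versus DMSO baseline.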

[15] = target: Cellular tumor antigen p53 (Homo sapiens) (UniProt P04637); test: TOX21_p53_BLA_p5_ratio: Tox21 HCT-116 p53 Agonism Beta-lactamase Assay, Ratio, Phase 5 (AID 2283599)
Method in brief: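 HCT-116 cells carrying a p53-inducible beta-lactamase reporter were seeded at 4000 cells/well and dosed after 5 h with compound in DMSO (217-fold dilution). After 16 h at 37C, CCF4-AM substrate was added for 2 h, and the 460/530 nm emission ratio was scored as gain-of-signal versus DMSO.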

[16] = target: rat Oxytocin Receptor (OXT), Oxtr (gene 25342) (UniProt P70536); test: NVS_GPCR_rOXT: NovaScreen (NVS) G Protein-Coupled Receptor Assay for rat Oxytocin Receptor (OXT) (AID 2283330)
Method in brief: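 Radioligand displacement on rat uterine membranes, 1 h incubation, filter-based scintillation counting. Chemicals were screened in duplicate at 25 uM, and those passing threshold were retested in concentration-response up to 50 uM. Loss of binding was fitted versus DMSO.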

[17] = target: rat Gamma-Aminobutyric Acid Type A Receptor BDZ, alpha 6 site (GABARa6), Gabra6 (gene 29708) (UniProt P30191); test: NVS_LGIC_rGABARa6: NovaScreen (NVS) Ligand-Gated Ion Channel Assay for rat Gamma-Aminobutyric Acid Type A Receptor BDZ, alpha 6 site (GABARa6) (AID 2283339)
Method in brief: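 Rat cerebellar membranes; radioligand binding, filtration and scintillation counting, read 1 h after dosing. Single-concentration duplicate screen at 25 uM, then concentration-response up to 50 uM for actives; loss of signal fitted versus DMSO baseline.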

[18] = ACEA_ER_AUC_viability: ACEA Biosciences xCELLigence Real-Time Cell Analysis on Estrogen Receptor Agonism for Viability (AID 2283782);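 also: continuous compound exposure with impedance area under curve over 80 h; hit means loss of impedance signal meaning reduced cell growth or viability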
Method in brief: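 T-47D human breast cells in phenol red-free RPMI1640 with 10% charcoal-stripped FBS were dosed with an 8-point 1:4 dilution series from 100 uM top final concentration, in duplicate. Impedance-based growth was followed for 80 h; AUC analysed versus DMSO.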

Measured: AC50

Sequence of Cellular tumor antigen p53 (Homo sapiens) (P04637 whole entry, looked up): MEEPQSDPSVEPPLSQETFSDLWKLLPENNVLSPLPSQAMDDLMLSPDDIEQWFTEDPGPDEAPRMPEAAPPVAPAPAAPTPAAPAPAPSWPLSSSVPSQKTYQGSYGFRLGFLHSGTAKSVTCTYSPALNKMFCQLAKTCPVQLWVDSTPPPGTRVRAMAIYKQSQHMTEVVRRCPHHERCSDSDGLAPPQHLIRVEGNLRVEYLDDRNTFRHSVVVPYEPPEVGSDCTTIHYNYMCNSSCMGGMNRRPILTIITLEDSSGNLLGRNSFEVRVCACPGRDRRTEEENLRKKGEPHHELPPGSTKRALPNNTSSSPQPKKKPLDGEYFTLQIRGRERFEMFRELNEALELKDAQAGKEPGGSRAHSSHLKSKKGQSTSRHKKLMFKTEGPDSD
Sequence of Norway rat Vesicular Monoamine Transporter (VMAT2), neurotransmitter transporter, Slc18a2 (gene 25549) (Q01827 whole entry, looked up): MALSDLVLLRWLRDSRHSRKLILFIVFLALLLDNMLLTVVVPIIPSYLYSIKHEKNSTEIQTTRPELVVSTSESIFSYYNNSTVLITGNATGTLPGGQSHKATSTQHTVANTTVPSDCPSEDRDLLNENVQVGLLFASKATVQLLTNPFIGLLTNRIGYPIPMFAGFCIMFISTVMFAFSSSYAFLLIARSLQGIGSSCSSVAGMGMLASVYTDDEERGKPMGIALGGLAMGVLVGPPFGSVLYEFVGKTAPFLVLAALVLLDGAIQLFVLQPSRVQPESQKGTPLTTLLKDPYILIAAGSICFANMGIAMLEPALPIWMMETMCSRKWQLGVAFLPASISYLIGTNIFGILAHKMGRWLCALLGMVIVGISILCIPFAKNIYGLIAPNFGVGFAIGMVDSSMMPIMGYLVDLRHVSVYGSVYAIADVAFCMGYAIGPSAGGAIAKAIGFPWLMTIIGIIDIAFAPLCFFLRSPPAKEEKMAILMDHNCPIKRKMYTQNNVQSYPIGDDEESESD
Sequence of Estrogen receptor (Homo sapiens) (P03372 whole entry, looked up): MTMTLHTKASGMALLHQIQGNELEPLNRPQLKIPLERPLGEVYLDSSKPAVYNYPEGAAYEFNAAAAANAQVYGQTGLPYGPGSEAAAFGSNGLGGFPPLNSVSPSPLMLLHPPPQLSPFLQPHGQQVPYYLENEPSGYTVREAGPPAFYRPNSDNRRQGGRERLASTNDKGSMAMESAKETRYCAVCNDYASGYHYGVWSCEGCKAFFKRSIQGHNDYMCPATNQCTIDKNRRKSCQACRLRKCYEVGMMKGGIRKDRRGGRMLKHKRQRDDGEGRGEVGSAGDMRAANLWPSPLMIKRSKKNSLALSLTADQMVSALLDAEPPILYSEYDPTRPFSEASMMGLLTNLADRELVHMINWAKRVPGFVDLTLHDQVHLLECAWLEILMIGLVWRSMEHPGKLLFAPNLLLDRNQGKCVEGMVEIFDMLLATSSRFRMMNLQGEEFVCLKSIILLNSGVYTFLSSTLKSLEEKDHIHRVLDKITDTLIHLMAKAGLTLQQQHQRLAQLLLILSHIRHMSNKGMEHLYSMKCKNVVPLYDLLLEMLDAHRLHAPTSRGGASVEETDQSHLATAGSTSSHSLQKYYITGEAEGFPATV
Sequence of bovine Estrogen Receptor (ER), ESR1 (gene 407238) (P49884 whole entry, looked up): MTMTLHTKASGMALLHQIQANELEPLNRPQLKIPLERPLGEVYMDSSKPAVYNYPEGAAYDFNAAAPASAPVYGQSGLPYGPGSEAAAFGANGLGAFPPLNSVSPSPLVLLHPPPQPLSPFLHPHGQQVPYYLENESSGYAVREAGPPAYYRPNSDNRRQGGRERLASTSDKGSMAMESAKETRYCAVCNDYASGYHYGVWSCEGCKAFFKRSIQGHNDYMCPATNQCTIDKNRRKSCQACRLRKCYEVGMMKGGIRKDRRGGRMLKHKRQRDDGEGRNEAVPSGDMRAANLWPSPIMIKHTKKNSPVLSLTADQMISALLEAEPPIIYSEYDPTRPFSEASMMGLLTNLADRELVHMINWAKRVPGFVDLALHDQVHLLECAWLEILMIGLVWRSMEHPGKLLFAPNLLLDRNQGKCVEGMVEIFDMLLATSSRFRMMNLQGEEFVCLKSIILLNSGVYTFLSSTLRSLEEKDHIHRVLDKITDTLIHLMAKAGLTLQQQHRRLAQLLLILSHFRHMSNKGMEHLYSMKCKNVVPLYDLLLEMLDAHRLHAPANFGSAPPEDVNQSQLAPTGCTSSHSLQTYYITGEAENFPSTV
Sequence of mouse Estrogen Receptor alpha (Era), Esr1 (gene 13982) (P19785 whole entry, looked up): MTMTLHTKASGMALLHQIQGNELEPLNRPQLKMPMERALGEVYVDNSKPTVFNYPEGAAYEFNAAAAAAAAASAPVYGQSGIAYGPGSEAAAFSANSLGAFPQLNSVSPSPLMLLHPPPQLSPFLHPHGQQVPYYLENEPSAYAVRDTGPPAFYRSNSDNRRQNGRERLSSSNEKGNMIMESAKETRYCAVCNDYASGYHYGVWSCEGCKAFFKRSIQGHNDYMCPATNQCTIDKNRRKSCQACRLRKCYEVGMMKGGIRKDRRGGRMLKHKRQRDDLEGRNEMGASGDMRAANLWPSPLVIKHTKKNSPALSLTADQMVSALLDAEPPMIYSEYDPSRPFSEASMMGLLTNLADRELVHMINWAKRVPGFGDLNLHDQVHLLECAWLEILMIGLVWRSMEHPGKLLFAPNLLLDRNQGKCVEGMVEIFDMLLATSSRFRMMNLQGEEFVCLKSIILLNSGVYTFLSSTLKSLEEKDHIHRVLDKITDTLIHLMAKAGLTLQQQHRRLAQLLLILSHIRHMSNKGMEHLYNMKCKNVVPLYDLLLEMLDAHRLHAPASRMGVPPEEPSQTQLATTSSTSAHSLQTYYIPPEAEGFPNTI
Sequence of rat Gamma-Aminobutyric Acid Type A Receptor BDZ, alpha 6 site (GABARa6), Gabra6 (gene 29708) (P30191 whole entry, looked up): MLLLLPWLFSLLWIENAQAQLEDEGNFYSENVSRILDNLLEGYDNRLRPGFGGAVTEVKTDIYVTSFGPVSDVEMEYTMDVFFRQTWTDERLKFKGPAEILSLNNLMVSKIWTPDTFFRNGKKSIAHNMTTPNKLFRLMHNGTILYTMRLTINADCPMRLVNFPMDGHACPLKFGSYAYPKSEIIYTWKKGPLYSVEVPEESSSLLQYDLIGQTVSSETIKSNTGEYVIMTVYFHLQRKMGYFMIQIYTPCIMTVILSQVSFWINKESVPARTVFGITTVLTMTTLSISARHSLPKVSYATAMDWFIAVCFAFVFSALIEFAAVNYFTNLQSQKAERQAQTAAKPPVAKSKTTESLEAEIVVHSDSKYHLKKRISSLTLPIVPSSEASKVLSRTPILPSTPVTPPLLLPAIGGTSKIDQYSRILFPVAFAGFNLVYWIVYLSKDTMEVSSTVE
Sequence of rat Oxytocin Receptor (OXT), Oxtr (gene 25342) (P70536 whole entry, looked up): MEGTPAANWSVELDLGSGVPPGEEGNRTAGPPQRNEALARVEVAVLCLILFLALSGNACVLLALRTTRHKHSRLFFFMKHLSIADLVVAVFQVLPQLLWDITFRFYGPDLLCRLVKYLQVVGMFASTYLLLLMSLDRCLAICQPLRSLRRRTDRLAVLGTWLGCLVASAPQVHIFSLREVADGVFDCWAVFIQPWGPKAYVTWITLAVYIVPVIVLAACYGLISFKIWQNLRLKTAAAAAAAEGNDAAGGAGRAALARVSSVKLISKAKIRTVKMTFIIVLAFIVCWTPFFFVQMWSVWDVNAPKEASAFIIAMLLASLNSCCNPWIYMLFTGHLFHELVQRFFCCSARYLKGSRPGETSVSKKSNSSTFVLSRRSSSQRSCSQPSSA

CCN(CC)c1c([N+](=O)[O-])cc(C(F)(F)F)c(N)c1[N+](=O)[O-]
inactive: [1] | [2] | [3] | [4] | [5] | [6] | [7]

OC(c1ccc(F)cc1)(c1cncnc1)c1ccccc1Cl (stereo unspecified)
active: [1] 21.2 µM
inactive: [8] | [9] | [3] | [10] | [5] | [7] | [11] | [12] | [13]

CN(C)C(=O)Nc1cccc(OC(=O)NC(C)(C)C)c1
inactive: [8] | [3] | [10] | [4]

CO[C@H]1/C=C/O[C@@]2(C)Oc3c(C)c(O)c4c(O)c(c(/C=N/N5CCN(C)CC5)c(O)c4c3C2=O)NC(=O)/C(C)=C\C=C\[C@H](C)[C@H](O)[C@@H](C)[C@@H](O)[C@@H](C)[C@H](OC(C)=O)[C@@H]1C
inactive: [14]

Cc1ccc(S(=O)(=O)C(I)I)cc1
active: [14] 1.19 µM

[Hg+2].[I-].[I-]
active: [2] 35.4 µM | [3] 54.2 µM | [10] 70.1 µM | [4] 72.1 µM | [5] 18.4 µM | [15] 73.7 µM | [6] 57.5 µM | [7] 33 µM
inactive: [8] | [1]

Cc1ccc(O)c(C(C)(C)C)c1
inactive: [14]

CC(Oc1ccc(Oc2ncc(C(F)(F)F)cc2Cl)cc1)C(=O)O (stereo unspecified)
inactive: [8] | [1] | [2] | [3] | [5] | [11] | [12] | [13]

O=C1OC(=O)C2C3C=CC(C3)C12 (stereo unspecified)
inactive: [16]

Cc1ccc(C(C)C)c(O)c1
inactive: [17]

CCCN(CCC)c1c([N+](=O)[O-])cc(S(C)(=O)=O)cc1[N+](=O)[O-]
inactive: [1]
active: [18] 50 µM

O=c1n(CC2CO2)c(=O)n(CC2CO2)c(=O)n1CC1CO1 (stereo unspecified)
inactive: [17]

COc1ccc(N)cc1N
inactive: [8]

CC(C)OC(=O)C(O)(c1ccc(Cl)cc1)c1ccc(Cl)cc1
inactive: [1] | [9] | [3] | [10] | [4] | [6]
active: [2] 70.6 µM | [5] 67.4 µM | [15] 66.6 µM | [7] 69.8 µM

CCOP(=O)(Sc1ccccc1)Sc1ccccc1
inactive: [8] | [1]

c1coc(-c2nc3ccccc3[nH]2)c1
inactive: [8] | [1] | [2] | [4] | [5] | [6]

CCCCOC(=O)CCCCCCCCC(=O)OCCCC
inactive: [16]

N#Cc1sc2c(=O)c3ccccc3c(=O)c=2sc1C#N
inactive: [12] | [13]
active: [8] 9.58 µM | [1] 10.3 µM | [2] 14.9 µM | [3] 0.333 µM | [10] 25.2 µM | [4] 52.2 µM | [5] 8.76 µM | [6] 7.3 µM | [11] 11.1 µM

C=CC(=O)OCCCCO
inactive: [8] | [1]

COc1cccc(O)c1
inactive: [14]
